Reference: PubChem BioAssay (Tox21)
Inconclusive results are not listed. The source made the active and inactive calls. Unless noted, the call rests on the fitted dose curve; in most records, active means well fitted curve in the direction sought with a large enough effect in the repeat runs; inconclusive means weak or mixed curves; inactive means no such curve, though single readings can be large; an effect the other way counts as inactive or inconclusive.

How the values were obtained:
[1] = qHTS assay to identify small molecule antagonists of the thyroid receptor (TR) signaling pathway - cell viability counter screen (AID 743064); further: nearly all actives have a fitted effect of over 50% in size; further: potency means the concentration at half of the fitted maximal effect
In short: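 GH3.TRE-Luc rat pituitary cells carrying a TRE-luciferase reporter were treated with compound plus 1 nM T3 (final) for 23.5 h at 37 °C. Viability was then read in the same wells by CellTiter-Fluor fluorescence after a further 30 min.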

[2] = qHTS assay to identify small molecule antagonists of the thyroid receptor (TR) signaling pathway (AID 743065); further: nearly all actives have a fitted effect of over 55% in size; further: potency means the concentration at half of the fitted maximal effect; on activity, negative = inhibition: series mostly up to about 70 µM
In short: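 GH3.TRE-Luc rat pituitary cells carrying two TR response elements driving luciferase were plated for 4 h, given compound plus 1 nM T3 (final), and incubated 23.5 h at 37 C. ONE-Glo luminescence measured reporter inhibition; CellTiter-Fluor fluorescence tracked cytotoxicity.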

[3] = qHTS assay to identify small molecule antagonists of the estrogen receptor alpha (ER-alpha) signaling pathway - cell viability counter screen (AID 743074; calls by dose curve;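 further: HEK293 cells carrying ER-alpha-UAS-bla reporter stimulated with 17beta-estradiol; nearly all actives have a fitted effect of over 45% in size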)
[4] = molecular target: Estrogen receptor (Homo sapiens) (UniProt P03372); experiment: qHTS assay to identify small molecule agonists of the estrogen receptor alpha (ER-alpha) signaling pathway (AID 743075; calls by dose curve;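 further: HEK293 GripTite cells with ER-alpha and UAS-driven beta-lactamase reporter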)
[5] = molecular target: Estrogen receptor (Homo sapiens) (UniProt P03372); experiment: qHTS assay to identify small molecule agonists of the estrogen receptor alpha (ER-alpha) signaling pathway using the BG1 cell line (AID 743079); further: nearly all actives have a fitted effect of over 20% in size
Aromatase (Homo sapiens) = Aromatase (Homo sapiens) (UniProt P11511); experiment: qHTS assay to identify aromatase inhibitors (AID 743083); further: nearly all actives have a fitted effect of over 55% in size; further: potency means the concentration at half of the fitted maximal effect; on activity, negative = inhibition: series mostly up to about 70 µM
[6] = qHTS assay to identify aromatase inhibitors - cell viability counter screen (AID 743084);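 further: cells stimulated with testosterone during compound exposure; nearly all actives have a fitted effect of over 55% in size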; further: potency means the concentration at half of the fitted maximal effect
[7] = molecular target: Aryl hydrocarbon receptor (Homo sapiens) (UniProt P35869); experiment: qHTS assay to identify small molecule that activate the aryl hydrocarbon receptor (AhR) signaling pathway (AID 743085); further: nearly all actives have a fitted effect of over 15% in size; further: potency means the concentration at half of the fitted maximal effect;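 on activation: HG2L7.5c1 human HepG2 liver cells with stably integrated DRE-driven firefly reporter; series mostly up to about 70 µM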
In short: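 HepG2 cells (HG2L7.5c1) stably carrying a firefly luciferase reporter driven by 20 dioxin responsive elements were exposed to compound for 24 h at 37C after a 5 h settling period; luminescence rise (ONE-Glo) indicated activation.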

[8] = qHTS assay to identify small molecule that activate the aryl hydrocarbon receptor (AhR) signaling pathway - cell viability counter screen (AID 743086); further: nearly all actives have a fitted effect of over 45% in size; further: potency means the concentration at half of the fitted maximal effect;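 on viability change, negative = cytotoxic: HepG2 liver cells carrying the AhR DRE luciferase reporter; series mostly up to about 70 µM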
In short: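 HepG2-AhR-luc (HG2L7.5c1) cells, 4000/well, were preincubated 5 h at 37C, exposed to compound in qHTS format for 24 hr at 37C, then given CellTiter-Fluor for 30 min; viability was read as fluorescence in the reporter wells.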

[9] = molecular target: Peroxisome proliferator-activated receptor gamma (Homo sapiens) (UniProt P37231); experiment: qHTS assay to identify small molecule agonists of the peroxisome proliferator-activated receptor gamma (PPARg) signaling pathway (AID 743094; active means well fitted activation curve with a large enough effect in the signal ratio in the repeat runs, not every such curve was filed as active; the % refers to the signal ratio)
In short: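 Agonism was assessed in a beta-lactamase reporter system, HEK293H cells with a stably integrated UAS-bla construct under PPARg control; the 17 h treatment at 37C preceded a 1 h room-temperature FRET substrate read.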

[10] = qHTS assay to identify small molecule antagonists of the peroxisome proliferator-activated receptor gamma (PPARg) signaling pathway - cell viability counter screen (AID 743194); further: nearly all actives have a fitted effect of over 55% in size
In short: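 PPARg-UAS-bla HEK293H cells were plated, rested 5 h at 37 C, then treated with compounds plus rosiglitazone (50 nM final) for 17 h at 37 C; viability was then read by CellTiter-Glo luminescence after 30 min at room temperature.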

[11] = qHTS assay for small molecule agonists of the antioxidant response element (ARE) signaling pathway (AID 743202; active means well fitted activation curve with a large enough effect in the signal ratio in the repeat runs, not every such curve was filed as active; the % refers to the signal ratio)
In short: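 Following a 16 h, 37 C exposure of reporter HepG2 cells (ARE-driven beta-lactamase, 2,000 cells/well) to compounds, FRET substrate was applied for 2 h at room temperature and fluorescence intensity recorded.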

[12] = qHTS assay for small molecule activators of the heat shock response signaling pathway - cell viability counter screen (AID 743209); further: nearly all actives have a fitted effect of over 50% in size
In short: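 Compounds dissolved in DMSO were added to overnight-plated HSE-bla HeLa cells and left 5 h at 37 C. Cell viability was quantified by luminescence using CellTiter-Glo.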

[13] = qHTS assay for small molecule activators of the heat shock response signaling pathway (AID 743210; active means well fitted activation curve with a large enough effect in the signal ratio in the repeat runs, with a control signal flat, not every such curve was filed as active; the % refers to the signal ratio; further: series mostly up to about 63 µM)
In short: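 Heat shock element–beta-lactamase HeLa reporter cells; qHTS with compounds for 5 h at 37 C; detection by FRET substrate fluorescence after 2.5 h at RT.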

[14] = system: thyroid hormone receptor (rat, GH3 cells); experiment: qHTS assay to identify small molecule agonists of the thyroid receptor (TR) signaling pathway (AID 743066; calls by dose curve)
[15] = qHTS assay to identify small molecule antagonists of the estrogen receptor alpha (ER-alpha) signaling pathway using the BG1 cell line - cell viability counter screen (AID 743081);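 further: compound given together with 17beta-estradiol as the ER stimulus; series mostly up to about 70 µM; nearly all actives have a fitted effect of over 45% in size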
[16] = qHTS assay for small molecule agonists of the antioxidant response element (ARE) signaling pathway - cell viability counter screen (AID 743203; calls by dose curve; further: nearly all actives have a fitted effect of over 55% in size)
In short: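 ATP content via CellTiter-Glo luminescence served as the viability measure. Cells: ARE-bla HepG2, 2,000 per well. Exposure: 16 hrs, 37C/5% CO2.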

[17] = molecular target: Estrogen receptor (Homo sapiens) (UniProt P03372); experiment: qHTS assay to identify small molecule antagonists of the estrogen receptor alpha (ER-alpha) signaling pathway (AID 743069; active means well fitted curve in the direction sought with a large enough effect in the signal ratio in the repeat runs, not every such curve was filed as active; the % refers to the signal ratio)
In short: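 A 17beta-estradiol challenge was applied right after compound transfer to ER-alpha-UAS-bla HEK293 cells previously kept in charcoal-stripped serum. Plates stood 18 hr at 37C and 5% CO2; fluorescence was read following 2 hr FRET substrate loading at room temperature.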

[18] = qHTS assay to identify small molecule antagonists of the estrogen receptor alpha (ER-alpha) signaling pathway using the BG1 cell line (AID 743080; calls by dose curve;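 further: BG1 cells stimulated with 17beta-estradiol alongside compound; series mostly up to about 70 µM; nearly all actives have a fitted effect of over 25% in size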)
In short: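 Luciferase inhibition measured with ONE-Glo after 30 min at RT in BG1Luc4E2 cells given test compounds and 17beta-estradiol for 21.5 h at 37 C; CellTiter-Fluor viability read in the same wells beforehand.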

[19] = molecular target: Peroxisome proliferator-activated receptor gamma (Homo sapiens) (UniProt P37231); experiment: qHTS assay to identify small molecule antagonists of the peroxisome proliferator-activated receptor gamma (PPARg) signaling pathway (AID 743191; calls by dose curve; further: series mostly up to about 63 µM; nearly all actives have a fitted effect of over 30% in size)
In short: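 GeneBLAzer PPARg UAS-bla HEK293H cells carrying a UAS-driven beta-lactamase reporter were plated at 3000 cells/well, preincubated 5 h at 37C, then given compound for 17 h at 37C; LiveBLAzer B/G FRET substrate was read after 1 h at room temperature.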
On the % scale 0 is the no-effect control and ±100 the full control effect.

Chain of Peroxisome proliferator-activated receptor gamma (Homo sapiens) (P37231 whole entry, looked up): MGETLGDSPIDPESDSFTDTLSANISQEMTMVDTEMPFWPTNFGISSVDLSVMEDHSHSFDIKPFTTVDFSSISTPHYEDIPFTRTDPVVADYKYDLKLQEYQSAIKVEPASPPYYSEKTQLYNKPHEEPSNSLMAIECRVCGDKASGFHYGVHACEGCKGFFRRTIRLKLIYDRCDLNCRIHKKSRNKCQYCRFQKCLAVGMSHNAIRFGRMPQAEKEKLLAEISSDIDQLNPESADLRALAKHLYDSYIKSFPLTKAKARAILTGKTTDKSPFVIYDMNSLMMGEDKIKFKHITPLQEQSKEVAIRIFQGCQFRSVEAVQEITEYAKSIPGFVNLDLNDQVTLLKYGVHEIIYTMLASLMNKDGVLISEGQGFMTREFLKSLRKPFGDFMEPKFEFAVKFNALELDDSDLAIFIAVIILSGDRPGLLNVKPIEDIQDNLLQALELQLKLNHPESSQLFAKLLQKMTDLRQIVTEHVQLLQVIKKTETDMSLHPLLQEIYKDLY
Chain of Aromatase (Homo sapiens) (P11511 whole entry, looked up): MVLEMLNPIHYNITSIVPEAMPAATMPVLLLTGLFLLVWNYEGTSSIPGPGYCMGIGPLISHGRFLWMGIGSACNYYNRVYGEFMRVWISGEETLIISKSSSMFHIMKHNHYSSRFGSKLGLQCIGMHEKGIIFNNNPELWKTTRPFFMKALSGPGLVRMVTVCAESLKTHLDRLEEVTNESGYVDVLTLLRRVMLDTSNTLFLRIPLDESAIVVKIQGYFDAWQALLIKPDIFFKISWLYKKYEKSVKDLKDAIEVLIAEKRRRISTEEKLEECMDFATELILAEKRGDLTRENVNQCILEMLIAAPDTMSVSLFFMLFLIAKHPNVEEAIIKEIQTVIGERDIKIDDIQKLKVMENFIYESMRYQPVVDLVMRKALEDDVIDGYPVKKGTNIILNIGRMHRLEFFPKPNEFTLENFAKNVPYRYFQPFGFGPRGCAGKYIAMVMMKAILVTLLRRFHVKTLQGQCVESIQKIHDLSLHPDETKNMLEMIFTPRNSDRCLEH
Chain of Estrogen receptor (Homo sapiens) (P03372 whole entry, looked up): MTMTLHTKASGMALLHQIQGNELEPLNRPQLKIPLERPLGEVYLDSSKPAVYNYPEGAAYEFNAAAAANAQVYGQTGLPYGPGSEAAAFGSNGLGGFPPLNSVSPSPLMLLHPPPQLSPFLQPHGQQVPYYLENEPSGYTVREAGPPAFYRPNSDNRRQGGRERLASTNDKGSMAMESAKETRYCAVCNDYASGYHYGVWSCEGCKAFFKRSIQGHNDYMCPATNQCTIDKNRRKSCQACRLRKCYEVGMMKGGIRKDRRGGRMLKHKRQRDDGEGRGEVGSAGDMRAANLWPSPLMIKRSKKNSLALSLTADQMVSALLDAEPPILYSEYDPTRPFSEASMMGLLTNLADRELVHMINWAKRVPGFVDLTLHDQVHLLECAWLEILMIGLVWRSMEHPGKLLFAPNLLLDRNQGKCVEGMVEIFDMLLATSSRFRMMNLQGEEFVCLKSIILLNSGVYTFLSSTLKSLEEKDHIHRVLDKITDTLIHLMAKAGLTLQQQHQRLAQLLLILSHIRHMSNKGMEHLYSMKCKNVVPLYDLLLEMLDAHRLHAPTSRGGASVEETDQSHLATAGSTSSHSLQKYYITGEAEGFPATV
Chain of Aryl hydrocarbon receptor (Homo sapiens) (P35869 whole entry, looked up): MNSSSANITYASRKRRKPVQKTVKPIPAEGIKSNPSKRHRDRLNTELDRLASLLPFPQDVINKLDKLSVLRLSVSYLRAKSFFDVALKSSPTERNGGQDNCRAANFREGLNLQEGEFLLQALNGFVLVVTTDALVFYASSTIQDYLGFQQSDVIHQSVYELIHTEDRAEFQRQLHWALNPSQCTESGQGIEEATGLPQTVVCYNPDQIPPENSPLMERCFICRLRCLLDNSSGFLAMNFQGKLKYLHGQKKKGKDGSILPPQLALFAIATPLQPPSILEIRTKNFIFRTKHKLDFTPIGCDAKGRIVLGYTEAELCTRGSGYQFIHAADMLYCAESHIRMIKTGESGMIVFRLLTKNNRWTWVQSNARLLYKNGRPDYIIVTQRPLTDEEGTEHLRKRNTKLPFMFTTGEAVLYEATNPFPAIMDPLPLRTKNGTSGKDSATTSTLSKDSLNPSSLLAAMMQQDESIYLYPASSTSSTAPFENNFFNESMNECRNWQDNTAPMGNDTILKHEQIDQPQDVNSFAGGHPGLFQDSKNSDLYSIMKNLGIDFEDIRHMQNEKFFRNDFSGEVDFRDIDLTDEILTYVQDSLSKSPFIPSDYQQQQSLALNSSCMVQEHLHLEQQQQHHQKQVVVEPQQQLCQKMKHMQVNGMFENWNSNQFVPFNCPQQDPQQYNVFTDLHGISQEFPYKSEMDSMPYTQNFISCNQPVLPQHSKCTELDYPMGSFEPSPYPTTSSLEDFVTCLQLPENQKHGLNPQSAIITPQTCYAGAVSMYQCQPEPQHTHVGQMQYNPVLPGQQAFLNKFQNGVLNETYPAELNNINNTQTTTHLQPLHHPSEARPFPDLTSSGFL

COC(=O)C1=C(C)NC(C)=C(C(=O)OCC(C)=O)C1c1ccccc1[N+](=O)[O-] (stereo not given)
inactive: outcome [3] | Potency [4] | Potency [5] | outcome [9] | Potency [10] | Potency [11] | outcome [12] | outcome [13]
active: Potency [1] 8.41 µM | Potency [2] 7.5 µM | Potency (Aromatase (Homo sapiens)) 26.6 µM | Potency [6] 26.6 µM | Potency [7] 8.41 µM | Potency [8] 29.8 µM

COc1cc(C(=O)N2CCOCC2)cc(OC)c1OC
inactive: Potency [1] | Potency [2] | Potency [14] | outcome [3] | outcome [15] | Potency (Aromatase (Homo sapiens)) | Potency [6] | Potency [7] | outcome [9] | Potency [10] | Potency [11] | outcome [16] | outcome [12] | outcome [13]

CN(C)N=Nc1ccccc1
inactive: Potency [1] | Potency [2] | Potency [14] | outcome [3] | outcome [15] | Potency [8] | Potency [10] | Potency [11] | outcome [16] | outcome [12] | outcome [13]

CCCCCCCCCCCCCCC
inactive: Potency [1] | Potency [2] | Potency [14] | outcome [15] | Potency [8] | Potency [10] | Potency [11] | outcome [16] | outcome [12] | outcome [13]

c1cc(CN2CCCCC2)cc(OCCCNc2nc3ccccc3s2)c1
active: Potency [1] 11.9 µM | Potency [2] 23.7 µM | Potency [7] 26.6 µM
inactive: Potency [17] | Potency [4] | outcome [15] | Potency [6] | outcome [9] | Potency [11] | outcome [12] | outcome [13]

Cc1ncc(CSSCc2cnc(C)c(O)c2CO)c(CO)c1O
inactive: Potency [2] | Potency [14] | Potency [17] | outcome [3] | Potency [4] | Potency [5] | Potency [18] | outcome [15] | Potency (Aromatase (Homo sapiens)) | Potency [6] | Potency [7] | Potency [8] | outcome [9] | outcome [19] | Potency [10] | Potency [11] | outcome [16]

CCC(=O)Nc1cccc(N)c1
inactive: Potency [1] | Potency [17] | outcome [3] | Potency [4] | Potency [5] | Potency [18] | outcome [15] | Potency (Aromatase (Homo sapiens)) | Potency [6] | Potency [7] | Potency [8] | outcome [9] | outcome [19] | Potency [10] | outcome [12] | outcome [13]

N#CCc1ccccc1[N+](=O)[O-]
inactive: Potency [1] | Potency [2] | Potency [14] | outcome [3] | outcome [15] | Potency (Aromatase (Homo sapiens)) | Potency [6] | Potency [8] | outcome [9] | outcome [19] | Potency [10] | Potency [11] | outcome [12] | outcome [13]

CN1[C@@H]2CC[C@H]1CC(NC(=O)n1c(=O)[nH]c3ccccc31)C2 (stereo not given in full)
inactive: Potency [1] | Potency [17] | outcome [3] | Potency [4] | Potency [5] | Potency [18] | outcome [15] | Potency (Aromatase (Homo sapiens)) | Potency [6] | Potency [7] | Potency [8] | outcome [9] | outcome [19] | outcome [16] | outcome [12] | outcome [13]

OCCN1C[C@H](O)[C@@H](O)[C@H](O)[C@H]1CO
inactive: Potency [2] | Potency [14] | Potency [17] | outcome [3] | Potency [4] | Potency [5] | Potency [18] | outcome [15] | Potency (Aromatase (Homo sapiens)) | Potency [6] | Potency [7] | Potency [8] | outcome [9] | outcome [19] | Potency [10] | Potency [11] | outcome [16] | outcome [12] | outcome [13]

COc1cc(C)cc(O)c1
inactive: Potency [1] | Potency [2] | Potency [14] | outcome [3] | outcome [15] | Potency (Aromatase (Homo sapiens)) | Potency [6] | outcome [9] | outcome [16] | outcome [12] | outcome [13]

C=C(C)C(=O)NCCC[N+](C)(C)C
inactive: Potency [2] | Potency [14] | Potency [17] | Potency [4] | Potency [5] | Potency [18] | outcome [15] | Potency (Aromatase (Homo sapiens)) | Potency [6] | Potency [7] | Potency [8] | outcome [9] | outcome [19] | Potency [10] | Potency [11] | outcome [12] | outcome [13]

FC(F)(F)C(F)(F)C(F)(F)C(F)(F)C(F)(F)C(F)(F)C(F)(F)C(F)(F)C(F)(F)C(F)(F)F
inactive: activity, negative = inhibition [2] 5.14% [at 8.44 µM] | activation [14] 0.424% [at 8.08 µM] | activity, negative = cytotoxicity [3] -10% [at 6.72 µM] | activity change, negative = cytotoxicity [15] 7.45% [at 8.47 µM] | activity, negative = inhibition (Aromatase (Homo sapiens)) 1.74% [at 8.47 µM] | activity change, negative = cytotoxicity [6] 5.22% [at 8.47 µM] | activation [7] 0.197% [at 8.47 µM] | viability change, negative = cytotoxic [8] 24.8% [at 8.47 µM] | activation [9] -0.797% [at 7.08 µM] | ratio activity, negative = inhibition [19] -8.26% [at 5.95 µM] | activity change, negative = cytotoxicity [10] 1.8% [at 5.95 µM] | activation [11] 0.659% [at 8.36 µM] | viability change, negative = cytotoxic [16] 0.46% [at 8.36 µM] | activity change, negative = cytotoxicity [12] 3.17% [at 5.95 µM] | activation [13] 2.05% [at 5.95 µM]

Nc1nc(F)nc2c1ncn2[C@@H]1O[C@H](CO)[C@@H](O)[C@@H]1O
inactive: Potency [14] | Potency [17] | outcome [3] | Potency [4] | Potency [5] | Potency [18] | outcome [15] | Potency (Aromatase (Homo sapiens)) | Potency [6] | Potency [7] | outcome [9] | outcome [16] | outcome [12] | outcome [13]
active: Potency [2] 18.8 µM

CC(C)COC(=O)c1ccccc1O
inactive: Potency [2] | Potency [14] | Potency [17] | outcome [3] | Potency [4] | Potency [5] | Potency [18] | outcome [15] | Potency [6] | Potency [8] | outcome [9] | outcome [19] | Potency [10] | Potency [11] | outcome [16] | outcome [12] | outcome [13]

CCCCCCC(=O)OCC
inactive: Potency [2] | Potency [14] | Potency [17] | outcome [3] | Potency [4] | Potency [18] | outcome [15] | Potency (Aromatase (Homo sapiens)) | Potency [6] | Potency [7] | outcome [9] | Potency [10] | outcome [12] | outcome [13]

Nc1ccn(C2CO[C@H](CO)O2)c(=O)n1 (stereo not given in full)
inactive: Potency [2] | Potency [14] | Potency [17] | outcome [3] | Potency [4] | Potency [5] | Potency [18] | outcome [15] | Potency (Aromatase (Homo sapiens)) | Potency [6] | Potency [7] | Potency [8] | outcome [9] | Potency [10] | Potency [11] | outcome [12]

CCCCNc1ccccc1
inactive: Potency [2] | Potency [14] | Potency [17] | outcome [3] | Potency [4] | Potency [5] | Potency [18] | outcome [15] | Potency (Aromatase (Homo sapiens)) | Potency [6] | Potency [7] | Potency [8] | outcome [9] | outcome [19] | Potency [10] | Potency [11] | outcome [12] | outcome [13]
